Screens deposited in PubChem BioAssay by several laboratories.
Sampled rows, rich in hits. Any-hit rate of the full collection: about 1.2%.
eIF4E 4G PPI: eIF4E–eIF4G protein interaction inhibitors, primary screen, biochemical, uHTS, TR-FRET, eIF4GI fragment; Eukaryotic translation initiation factor 4E (Mus musculus) + Eukaryotic translation …; AID 782, 2007; inhibition, % at 21.7 µM; actives 0.37% (n = 220,000); TR-FRET eIF4E-eIF4GI(517-606) binding, 2 h;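 active = inhibition above about 30%, limit read from the data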;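 note: 0% = full FRET control wells and 100% = background wells lacking eIF4GI fragment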
zVAD death inh: inhibitors of zVAD-triggered necroptosis, primary screen, L929 cells | L929 zVAD necroptosis rescue, ATP luminescence, 24 h; with zVAD 60 µM | viability rescue, % at 10 µM | actives 0.38% (n = 220,000);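 active = activation, scaled between plate controls, above about 75%, limit read from the data; inactive = activation under that limit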;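 note: 0% = zVAD with DMSO and 100% = DMSO alone without zVAD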
EBV gp42 inh: Epstein-Barr virus gp42 inhibitors, primary screen, biochemical, uHTS, fluorescence polarization; Glycoprotein 42 (Epstein-Barr virus (strain AG876)), Q1HVG2; actives 0.42% (n = 220,000); AID 1085, 2008; Fluorescence polarization binding assay, mP read-out; inhibition, % (tested at 21.74 µM); in the data active = inhibition above about 50%
Target sequence (Q1HVG2 whole entry, looked up): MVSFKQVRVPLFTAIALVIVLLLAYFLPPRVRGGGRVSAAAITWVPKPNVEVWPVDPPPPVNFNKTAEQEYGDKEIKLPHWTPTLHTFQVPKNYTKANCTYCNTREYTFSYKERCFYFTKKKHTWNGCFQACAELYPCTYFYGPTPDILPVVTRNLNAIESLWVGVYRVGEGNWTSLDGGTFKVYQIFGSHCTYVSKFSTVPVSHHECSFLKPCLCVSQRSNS
TNF death inh: inhibitors of TNF-alpha triggered necroptosis, primary screen, cell-based, Jurkat FADD-/-, single concentration. AID 463075, 2010. activation (protection from cell death), % at 10 µM. actives 0.068% (n = 220,000). Jurkat FADD-/- TNF necroptosis rescue, ATP luminescence, 24 h; 0 = TNF only, 100 = no-TNF cells;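 active = activation, meaning protection from cell death, of at least 50% relative to plate controls; inactive = activation below 50%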;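 note: necroptosis triggered by 40 ng/mL TNF-alpha added together with compound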
Active calls of the source: *; [ ] = dose if it differs, or a comment.

Screening CCN(CC)C(=O)CSc1nnc2nnc3cc(OC)ccc3n12 returned eIF4E 4G PPI 4, zVAD death inh 1, EBV gp42 inh 124* and TNF death inh -5.
O=C(NC1CCCCC1)C1CCN(S(=O)(=O)N2CCCCCC2)CC1 was read as eIF4E 4G PPI -4, zVAD death inh 1, EBV gp42 inh -14 and TNF death inh 2.
For O=C(c1ccc2ccccc2c1)C1CCCN(C(=O)c2noc3c2CCCC3)C1 (stereo unspecified) the results were eIF4E 4G PPI 1, zVAD death inh 1, EBV gp42 inh 6 and TNF death inh 1.
For Cc1cc[n+](-c2[nH]c(=O)sc2/C=N/N=C(\[O-])c2ccccc2)cc1C the results were eIF4E 4G PPI 4, zVAD death inh 1, EBV gp42 inh 137* and TNF death inh -1.
Screening COc1cc(N2CCCC2)c(OC)cc1/C=C(/C#N)c1ccc(F)cc1 returned eIF4E 4G PPI 5, zVAD death inh 0, EBV gp42 inh 139* and TNF death inh -1.
For NS(=O)(=O)c1ccc(N/N=C/c2ccc(O)c(O)c2O)c([N+](=O)[O-])c1 the results were eIF4E 4G PPI 78*, zVAD death inh 0, EBV gp42 inh 97* and TNF death inh -3.
For CCOc1ccc(N2CCc3c(C)nc(SC)nc32)cc1 the results were eIF4E 4G PPI 2, zVAD death inh 2, EBV gp42 inh -2 and TNF death inh -7.
`Cc1ccc(Cn2nc(C)c(NC(=O)CSc3nc4c(c(C(F)(F)F)n3)CCc3ccccc3-4)c2C)cc1` gave eIF4E 4G PPI 30*, zVAD death inh 1, EBV gp42 inh 0 and TNF death inh 3.
Screening Cc1ccc(SCC(=O)N2N=CCC2c2ccccc2)cc1 (stereo unspecified) returned eIF4E 4G PPI 2, zVAD death inh 7, EBV gp42 inh -4 and TNF death inh 68*.
`CN(C)[C@@H]1C(=O)C(C(=O)NCN2CCCC2)=C(O)[C@@]2(O)C(=O)C3=C(O)c4c(O)cccc4[C@@](C)(O)C3CC12` (stereo partly specified) gave eIF4E 4G PPI 64*, zVAD death inh 1, EBV gp42 inh 71* and TNF death inh -1.
O=C1OC(c2cccs2)=N/C1=C\c1ccc(-c2ccccc2Cl)o1 was read as eIF4E 4G PPI 0, zVAD death inh 0, EBV gp42 inh -2 and TNF death inh -3.
CC(C)(C)NC(=O)Cn1nnc(-c2ccc(S(C)(=O)=O)cc2)n1 was read as eIF4E 4G PPI -2, zVAD death inh 0, EBV gp42 inh -13 and TNF death inh 1.
For Cc1cccc(NC(=O)CN2C(=O)S/C(=C\c3ccc(-c4cccc(C(=O)O)c4C)o3)C2=O)c1 the results were eIF4E 4G PPI 2, zVAD death inh 26, EBV gp42 inh -6 and TNF death inh 1.
Screening Cc1cc(N2CCN(C)CC2)nc2ccc(NC(=O)c3ccccc3F)cc12 returned eIF4E 4G PPI 1, zVAD death inh 7, EBV gp42 inh -5 and TNF death inh 10.
Screening O=C1/C(=C/c2ccccc2)CCCc2ccccc21 returned eIF4E 4G PPI -1, zVAD death inh 0, EBV gp42 inh -6 and TNF death inh -1.
For CC1CN(S(=O)(=O)c2ccc(C(=O)Nc3ccc(S(=O)(=O)Nc4nccs4)cc3)cc2)CC(C)O1 (stereo unspecified) the results were eIF4E 4G PPI 1, zVAD death inh 1, EBV gp42 inh -10 and TNF death inh 2.
Screening CCOC(=O)c1ccc(N2C(=O)C3C(C2=O)C(C(=O)c2ccc(Cl)cc2)N2CCCC32)cc1 (stereo unspecified) returned eIF4E 4G PPI -17, zVAD death inh 0, EBV gp42 inh 94* and TNF death inh -5.
Screening O=C1COc2ccc(N3C(=O)C=CC3=O)cc2N1 returned eIF4E 4G PPI 2, zVAD death inh -2, EBV gp42 inh -12 and TNF death inh 0.
For COc1ccc(CN2CCN(C(=O)CC(C)C)CC2)c(OC)c1OC the results were eIF4E 4G PPI 77*, zVAD death inh 1, EBV gp42 inh -9 and TNF death inh -1.
Screening CCOC(=O)c1c(C)n(C)c2ccc(OC)c(NC(=O)CCN3CCC(Cc4ccccc4)CC3)c12 returned eIF4E 4G PPI 6, zVAD death inh 1, EBV gp42 inh 0 and TNF death inh -7.
`CC1=NN(c2ccc([N+](=O)[O-])cc2)C(c2ccccc2)C1` (stereo unspecified) gave eIF4E 4G PPI 1, zVAD death inh 1, EBV gp42 inh -15 and TNF death inh -1.
For CCOc1ccc(NC(=O)C(c2ccccn2)N(C(=O)CCl)c2ccc(F)cc2)cc1 (stereo unspecified) the results were eIF4E 4G PPI 24, zVAD death inh 0, EBV gp42 inh 3 and TNF death inh 2.
Screening Cc1ccc(NS(=O)(=O)c2cccc(C(=O)OCC(=O)NCc3ccco3)c2)cc1 returned eIF4E 4G PPI -1, zVAD death inh -1, EBV gp42 inh 6 and TNF death inh -4.
For CC(=O)OC(C(=O)NC1CCCCC1)c1ccc(Cl)c(Cl)c1 (stereo unspecified) the results were eIF4E 4G PPI 4, zVAD death inh 3, EBV gp42 inh -17 and TNF death inh 70*.
Screening CN(C)c1ccc(/C=C2\CCC/C(=C\c3ccccc3)C2=O)cc1 returned eIF4E 4G PPI -3, zVAD death inh 1, EBV gp42 inh 119* and TNF death inh 0.
For O=C(O)CCCCC1CCSS1 (stereo unspecified) the results were eIF4E 4G PPI 72*, zVAD death inh 0, EBV gp42 inh 102* and TNF death inh 2.
O=C1C2CC=C(Cl)CC2C(=O)N1CCCCCCN1C(=O)C2CC=C(Cl)CC2C1=O (stereo unspecified) was read as eIF4E 4G PPI 13, zVAD death inh -1, EBV gp42 inh 63* and TNF death inh -1.
OC1CN=C2C=CC=CN2C1 (stereo unspecified) was read as eIF4E 4G PPI -12, zVAD death inh 1, EBV gp42 inh -17 and TNF death inh 0.
Screening COc1ccc(O)c(/C=N/NC(=S)Nc2cccc(S(=O)(=O)N(C)C)c2)c1 returned eIF4E 4G PPI -21, zVAD death inh 3, EBV gp42 inh 3 and TNF death inh -4.
Screening COCCCNC(=O)c1c(N)n(-c2ccc3c(c2)OCO3)c2nc3ccccc3nc12 returned zVAD death inh 84* and TNF death inh -3.
`C=C1c2cccc(O)c2C(O)=C2C(=O)[C@]3(O)C(O)=C(C(N)=O)C(=O)[C@@H](N(C)C)[C@@H]3[C@@H](O)[C@H]12` gave eIF4E 4G PPI 6, zVAD death inh 1, EBV gp42 inh -13 and TNF death inh -4.
COC(=O)c1c(=O)n(O)c2ccc(OC)cc2[n+]1[O-] was read as eIF4E 4G PPI 1, zVAD death inh 0, EBV gp42 inh 98* and TNF death inh 0.
Screening COc1cc(N2CCCC2)ccc1C=O returned eIF4E 4G PPI 4, zVAD death inh 7, EBV gp42 inh -10 and TNF death inh 0.
`COc1ccc(NC(=O)CSc2ccc3c4c(cccc24)C(=O)c2ccccc2-3)cc1` gave eIF4E 4G PPI -10, zVAD death inh 0, EBV gp42 inh 133* and TNF death inh -5.
Screening COC(=O)c1ccccc1NC(=O)COC(=O)c1ccc(C)c(NC(=O)c2ccco2)c1 returned eIF4E 4G PPI 86*[fluorescence artefact?], zVAD death inh 0, EBV gp42 inh -14 and TNF death inh -4.
